Results on 67 compounds are retold here after PMC4552634, “A New Set of Chemical Starting Points with Plasmodium falciparum Transmission-Blocking Potential for Antimalarial Drug Discovery” (PLoS ONE, 2015).

Where two headings read alike, the source gives them in different places. Out of some 13,000 compounds screened, about 3,200 (25%) showed an effect of 50% or more. This is one part of the list.

The test has as its system P. falciparum stage V gametocytes. Further details: BacTiter-Glo ATP luminescence viability of purified stage V gametocytes in 384-well plates, per cent inhibition versus DMSO. Particulars: 48 h, 5 µM, inhibitor.

The term % Inhibition denotes the change of the read-out against control, counted positive when it falls. `Cn1cncc1C(=O)Nc1ccc(-c2cccc(-c3nc4ccc(F)cc4[nH]3)c2)cc1` [TCMDC-137056]: the “% Inhibition” value is recorded as 28.45%. On the same count and under the same terms, the value for `CCOc1ccc(N2CCN(CCCCNC(=O)c3ccc(NC(=O)c4ccc(Cl)cc4)cc3)CC2)c(OCC)c1` [TCMDC-138243] was 4.088%; that for `Cc1ccc(NS(=O)(=O)c2ccc(-c3ccccc3)cc2)c(Cn2cnc(N3CCCNCC3)cc2=O)c1` [TCMDC-133150] was 3.416%; that for `Cc1ccc(NC(=O)N2CCN(CCCCCNC(=O)/C=C/c3ccc(Cl)c(Cl)c3)CC2)cc1C` [TCMDC-135732] was -3.92%. With `Cc1cc(Nc2ccc(C(C)(C)C)cc2)c2[nH]ncc2n1` [TCMDC-131536], the “% Inhibition” value is on record as -25.63%.

Regarding `CC(C)(C)C(=O)Nc1ccc(N2CCN(C(c3ccccc3)c3ccccc3)CC2)c(Cl)c1` [TCMDC-133713], the “% Inhibition” value was 36.59%. On the same count and under the same terms, the same measure for `Cc1ccc(C(=O)N2CCN(Cc3nccs3)CC2)cc1` [TCMDC-140738]: 3.888%; for `O=C(Nc1ccccc1)c1cnc[nH]1` [TCMDC-123941]: -10.44%. Still for that read-out and setting: the same measure for `O=C(/C=C/c1ccc(C(F)(F)F)cc1)NCCCCCN1CCCN(C(=O)Nc2ccc(Cl)c(Cl)c2)CC1` [TCMDC-136104]: -57.55%; for `O=C(Nc1ccc(Cl)c(Cl)c1)Nc1ccc2nccc(N3CCN(Cc4ccccc4)CC3)c2c1` [TCMDC-139649]: 65.98%; for `CC(c1cccc(S(=O)(=O)NCc2ccc(Cl)cc2Cl)c1)N1CCC(N2CCCCC2)CC1` (stereo not shown) [TCMDC-133564]: -22.09%.

In the case of `CC1CN(c2cnn(C/C=C/c3ccc(NC(=O)c4ccc5nonc5c4)cc3)c(=O)c2Cl)CC(C)N1` (stereo not shown) [TCMDC-132468], the “% Inhibition” value was 104.2%.

On to `O=C(Nc1cccc(-c2cccc(-c3nc4ccccc4[nH]3)c2)c1)NC1CC1c1ccccc1` (stereo not shown) [TCMDC-133253], for which, under “% Inhibition”, the “% Inhibition” value is listed as -2.475%. With `CCN(CC)CCNC(=O)c1ccc(NC(=O)c2ccc(-c3cc(NC(=O)CC4CCCC4)ccc3C)cc2)cc1` [TCMDC-133707], the “% Inhibition” value was 110.3%.

As to `COCCNC(=O)C(CNC(=O)c1ccc2c(c1)OCO2)NC(=O)c1ccc(-c2ccccc2)cc1` (stereo not shown) [TCMDC-140308], the “% Inhibition” value was determined as -7.15%.

For the compound `c1ccc2c(c1)cc(CNCCCN1CCN(CCCNCc3cc4ccccc4c4ccccc34)CC1)c1ccccc12` [TCMDC-137914], the “% Inhibition” value is 113.5%. Consider `CCOc1ccc2nc(C)cc(NN=Cc3ccccc3Cl)c2c1` [TCMDC-142090], for which the “% Inhibition” value is 95.12%. As to `Nc1ncc(-c2ccc(S(=O)(=O)Nc3ccc(C(=O)N[C@@H](CCC(=O)O)C(=O)O)cc3)cc2)c(=O)[nH]1` [TCMDC-137342], the “% Inhibition” value is recorded as -1.262%.

`CN(C)c1ccc(NC2=NC(C)(C)N=C(N)N2)cc1` [TCMDC-124346]: the “% Inhibition” value was 7.678%. Same read-out and setting: the same measure for `O=C(NCc1cccc(C(F)(F)F)c1)[C@@H]1CCCN1C(=O)c1ccc(O)c(-c2ccc(Cl)c(Cl)c2)c1` [TCMDC-140832]: 33.81%. On the same count and under the same terms, the same measure for `CN1CCN(C(C(=O)NCc2cc(Cl)cc(Cl)c2)c2ccc(NC(=O)Nc3ccccc3)cc2)CC1` (stereo not shown) [TCMDC-135287]: 18.98%; for `COc1cccc(-n2ncc3c(N/N=C/c4ccc(CN(C)CCN(C)C)cc4)ncnc32)c1` [TCMDC-138728]: 20.85%; for `Cc1[nH]c(C)c(-c2ccc(-c3cccc(Cl)c3)nc2)c(=O)c1Cl` [TCMDC-136300]: 76.37%. The same measure, in the same setting: the same measure for `COc1cc2c(cc1CCNCCCCNCCc1cc3c(cc1OC)CCCC3)CCCC2` [TCMDC-137319]: 108.4%; for `CCCCC1(NC(=O)[C@@H](Nc2ccc(C#N)c3ccccc23)C2CCCCC2)CCCCC1` [TCMDC-136636]: -65.73%; for `NC(N)=NC(=O)Nc1cc(Cl)c(Cl)c(C(F)(F)F)c1` [TCMDC-137511]: -11.78%.

Consider `CNC(=O)c1ccccc1Nc1nc(Nc2ccc(CCN3CCN(C)CC3)cc2)ncc1Cl` [TCMDC-133800], for which the “% Inhibition” value is reported as 8.334%. Same read-out and setting: the value for `COc1ccc2c(NN=Cc3cccc(Cl)c3)cc(C)nc2c1` [TCMDC-142080] was 55.62%. Same read-out and setting: the value for `CCCCOc1c(CCC)cc(Cc2cnc(N)nc2N)cc1CCC` [TCMDC-137692] was -41.23%; that for `CC1(C)N=C(N)N=C(N)N1OCCCc1cc(Cl)c(Cl)cc1Cl` [TCMDC-131696] was 1.916%; that for `CC1(C)N=C(N)N=C(N)N1OCCc1ccc2ccccc2c1` [TCMDC-131755] was -0.2663%. On the same count and under the same terms, the value for `CC[C@H]1CN2CC[C@@H]1C[C@H]2[C@H](O)c1cc(N2CCC(CO)CC2)nc2ccc(OC)cc12` [TCMDC-141418] was 34.66%; that for `COc1cc(NC(=O)c2cc([N+](=O)[O-])ccc2NC(=O)CNC2CCCC(C)C2C)cc(OC)c1` (stereo not shown) [TCMDC-125300] was -31.14%; that for `NC(N)=Nc1ccc(OCCCCCOc2ccc(N=C(N)N)cc2Br)c(Br)c1` [TCMDC-137543] was 77.55%. In the case of `CCN(CC)/C(=N/C(=N)Nc1ccc(C)cc1)NCCCCCCN/C(=N\C(=N)Nc1ccc(C)cc1)N(CC)CC` [TCMDC-131810], the “% Inhibition” value was 116.5%.

With `CN1CCC(N2CCN(Cc3cccc(-c4cccc(-c5nc6ccccc6[nH]5)c4)c3)CC2)CC1` [TCMDC-133878], the “% Inhibition” value turned out to be 70.79%. Turning to `Cc1ccc(O)cc1Nc1ccnc2cc(-c3csc(CN4CCN(C)CC4)n3)ccc12` [TCMDC-138459], the “% Inhibition” value worked out at 29.46%. The same measure, in the same setting: the same measure for `OC1CCCN(Cc2ccc(-c3cccc(-c4nc5ccc(F)cc5[nH]4)c3)cc2)C1` (stereo not shown) [TCMDC-133815]: -14.67%. Still for that read-out and setting: the same measure for `CCCCOC(=O)NCCCC[C@H](NC(=O)OC(C)(C)C)C(=O)N[C@H](C(=O)OC(c1ccccc1)c1ccccc1)[C@H]1O[C@@H](n2ccc(=O)[nH]c2=O)[C@@H]2OC(C)(C)O[C@@H]21` [TCMDC-131947]: 9.174%. Still for that read-out and setting: the value for `O=C(NCCCCN1CCC(c2ccc3c(c2OCCCO)CCCC3)CC1)c1ccc(-c2ccc(C(F)(F)F)cc2)cc1` [TCMDC-138743] was 141.9%.

On to `CC(C)CNc1nc(N)nc2ccc3c(ccn3CC(C)C)c12` [TCMDC-137731], for which the “% Inhibition” value was found to be 87.39%. The same measure, in the same setting: the same measure for `CC(C)(C)c1ccc(CN2CCC(CNC(=O)c3cc(-c4ccccc4C(F)(F)F)cs3)C2)cc1` (stereo not shown) [TCMDC-134441]: 105.6%; for `CCCc1c(C(=O)NC2CCC(CN3CCC(c4c[nH]c5ccccc45)CC3)CC2)cnn1-c1ccc(Cl)cc1` (stereo not shown) [TCMDC-140261]: 29.96%. With `CN(C)c1cccc(NC(=O)NC2N=C(c3ccccc3)c3ccccc3N(CC(=O)N(C)c3ccccc3)C2=O)c1` (stereo not shown) [TCMDC-131985], the “% Inhibition” value is reported as 33.13%.

Turning to `O=C(NCc1ccc(Cl)cc1)c1ccc(CN2CCCN(Cc3cccc(O)c3)CC2)cc1` [TCMDC-136442], the “% Inhibition” value came out at 2.881%. Same read-out and setting: the value for `CC(C)n1ncc2c(C(=O)Nc3ccc(C#N)c(Cl)c3)cc(C3CC3)nc21` [TCMDC-125244] was -17.87%; that for `CCNc1cc(C(=O)N[C@@H](Cc2ccccc2)[C@H](O)CNC(C)(C)Cc2cccc(Cl)c2)cc(N2CCCCS2(=O)=O)c1` [TCMDC-135309] was 13.84%. Same read-out and setting: the value for `Cc1cc(NC(=O)CCN2CCN(c3cccc(Cl)c3Cl)CC2)ccc1N1CCN(C(C)C)CC1` [TCMDC-136695] was 39.36%; that for `O=[N+]([O-])c1cccc(CNCC2CCN(CC3CCCCC3)CC2)c1` [TCMDC-139468] was 9.865%; that for `O=C1CC(C(=O)Nc2cccc(-c3cccc(-c4nc5ccccc5[nH]4)c3)c2)c2ccccc2N1` (stereo not shown) [TCMDC-137096] was 26.75%. Still for that read-out and setting: the value for `Cc1cnc(NCC2CCCCC2)nc1N[C@@H](CO)C(=O)Nc1ccccc1` [TCMDC-134859] was -15.9%; that for `Cc1ccc(NC(=O)c2cccc(CN3CCCN(CC4CCCCC4)CC3)c2)cc1F` [TCMDC-135958] was -34.77%; that for `COc1c(C2CCN(CCCCNC(=O)c3ccc(-c4ccc(Cl)cc4)c(O)c3)CC2)ccc2c1CCCC2` [TCMDC-134282] was 111.5%. Take `OC(CNCc1ccccc1OCc1ccccc1)c1cc(Br)cs1` (stereo not drawn) [TCMDC-140398]: the “% Inhibition” value is 22.96%. For the compound `COc1ccc(-c2ccc(S(=O)(=O)Nc3cc4c(cc3OC(C)C)CCNCC4)cc2)cc1` [TCMDC-141481], the “% Inhibition” value is given as 37.39%. `N#Cc1ccc(N(CCOc2ccc(Cl)c(Cl)c2)Cc2ccccc2C(F)(F)F)cc1C(F)(F)F` [TCMDC-132795]: the “% Inhibition” value stood at -20.83%. Same read-out and setting: the value for `CN(C)CCCSc1ccccc1NC(=O)C=Cc1ccccc1` [TCMDC-125843] was 7.207%; that for `CC[C@H]1CN2CC[C@H]1C[C@H]2[C@H](O)c1ccnc2ccc(O)cc12` [TCMDC-131425] was 22.33%; that for `CC[C@H](NC(=O)c1ccc(NC(=O)OC(C)(C)C)cc1)C(=O)N[C@@H](CO)C(=O)NCCCCc1ccccc1` [TCMDC-137189] was 5.299%. Still for that read-out and setting: the value for `Cc1cccc2[nH]c(-c3cccc(-c4cccc(NC(=O)c5cncn5C)c4)c3)nc12` [TCMDC-137063] was 85.59%; that for `COc1cc2c(cc1S(=O)(=O)c1ccc(COc3ccc(C(F)(F)F)cc3)cc1)CNCC2` [TCMDC-134479] was -1.894%; that for `OCCN1CCN(C(=S)NC2CCCCC2)CC1` [TCMDC-123848] was -10.92%. Same read-out and setting: the value for `Cc1cc(NC(=O)[C@H](CC2CCCCC2)Nc2ccc(C#N)c3ccccc23)ccc1F` [TCMDC-136627] was 3.721%. Turning to `COc1ccc(Nc2nc(N/N=C/c3ccc(-c4ccc([N+](=O)[O-])cc4)o3)nc(Nc3ccccc3)n2)cc1` [TCMDC-124187], the “% Inhibition” value is recorded as 17.9%. Same read-out and setting: the value for `COC(=O)Cn1c2ccccc2c2c(N)c(C(=O)OC)c(C)nc21` [TCMDC-131562] was 7.659%; that for `CCCCOc1cc(CNCCCCCCNCc2cc(OCCCC)cc3ccccc23)c2ccccc2c1` [TCMDC-137824] was 36.59%. In the case of `CCC(C)(C)c1ccc(OCCCC(=O)Nc2ccc(Cl)c([N+](=O)[O-])c2)c(C(C)(C)CC)c1` [TCMDC-125721], the “% Inhibition” value was -38.1%.
